This is part of a sample that, as a whole, favours compounds with a hit. Of some 79,000 tested, about 15% had one in any assay. The source made the active and inactive calls. Cut-off read from the data, not from the text of the source: active = growth inhibition above about 70%; inactive = the rest.
Tests used:
[1] = NCI Yeast Anticancer Drug Screen. Data for the rad50 strain (AID 155);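 note: 0% = growth of vehicle-only cultures of the same strain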; conditions: S. cerevisiae rad50 strain growth inhibition; at 50.0 µM; hits give high values
Procedure, shortened: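 DNA repair mutant yeast, compound exposure, growth read-out; inhibition is taken relative to vehicle.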

[2] = NCI Yeast Anticancer Drug Screen. Data for the mec2-1 strain (AID 157); conditions: S. cerevisiae mec2-1 strain, at 50.0 µM, hits give high values
Procedure, shortened: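 mec2-1 yeast strain, carrying an alteration in DNA damage repair or cell cycle control, was exposed to compounds; growth inhibition was measured relative to vehicle-treated controls.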

[3] = NCI Yeast Anticancer Drug Screen. Data for the sgs1 mgt1 strain (AID 161);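 note: 0% = growth of cultures given vehicle only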; conditions: S. cerevisiae sgs1 mgt1 strain, at 50.0 µM, hits give high values
Procedure, shortened: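 Yeast cells carrying a defined DNA-repair defect were exposed to test compounds. Growth inhibition was measured relative to vehicle-treated controls.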

[4] = NCI Yeast Anticancer Drug Screen. Data for the cln2 rad14 strain (AID 165);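 note: 0% = growth equal to vehicle treated cultures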; conditions: S. cerevisiae cln2 rad14 strain, at 50.0 µM, hits give high values
Procedure, shortened: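 Yeast carrying cln2 and rad14 alterations (cell cycle control and DNA damage repair) were exposed to compounds. Growth inhibition was measured against vehicle-treated controls.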

[5] = NCI Yeast Anticancer Drug Screen. Data for the bub3 strain (AID 167); conditions: S. cerevisiae bub3 mutant strain, at 50.0 µM, hits give high values
Procedure, shortened: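 In this screen, a yeast mutant lacking normal mitotic checkpoint function is challenged with compound. Relative growth versus vehicle gives the inhibition value.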

[6] = NCI Yeast Anticancer Drug Screen. Data for the mlh1 rad18 strain (AID 175); conditions: S. cerevisiae mlh1 rad18 strain growth inhibition; at 50.0 µM; hits give high values
Procedure, shortened: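 Growth inhibition of the yeast strain was measured after compound exposure and expressed relative to vehicle-treated controls. The strain carries defined defects in DNA damage repair.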

Measured: growth inhibition

ClCCCCCc1c2nc(c(CCCCCCl)c3ccc([nH]3)c(CCCCCCl)c3ccc([nH]3)c(CCCCCCl)c3nc1C=C3)C=C2
inactive: [1] -14.2% | [2] -19.1% | [3] -20.6% | [4] 3.75% | [5] 4.9% | [6] -47.4%

CC1OC(O[C@H]2CC[C@]3(C)[C@H]4CC=C5[C@@H]6[C@@H](C)[C@H](C)CC[C@]6(C(=O)O)CC[C@@]5(C(=O)O)[C@]4(C)CC[C@H]3C2(C)C)C(O)C(O)C1O (stereo partly specified)
inactive: [1] -17.5% | [2] -9.8% | [3] -10.6% | [4] -5.7% | [5] -13.7% | [6] -58.5%

CSC(SC)=C1Sc2cccc(Cl)c2S1
inactive: [1] 1.65% | [2] 11.3% | [3] 29.2% | [4] -14.7% | [5] -15.1% | [6] -13.8%

NCCCNCCS
inactive: [1] 19.6% | [2] 1.5% | [3] 22.6% | [4] 18.3% | [5] 2.5% | [6] 17.1%

CCN(C=O)c1ccccc1
inactive: [1] 15.7% | [2] -7.55% | [3] -6.95% | [4] -0.8% | [5] 5.95% | [6] 6.55%

CCOc1c(N=Nc2ccc(Br)cc2)c(C)nn1C(N)=S
inactive: [1] -4.5% | [2] 33.9% | [3] 26.1% | [4] -0.3% | [5] 31.2% | [6] 45%

NC1=NN(c2ccccc2)C(=O)C1/C(=N\NC(=O)c1cc2ccccc2cc1O)C(=O)Nc1ccc(Cl)c(Cl)c1 (stereo unspecified)
inactive: [1] 28.7% | [2] 10% | [3] -17.2% | [4] 31.6% | [5] 6.95% | [6] 21.1%

CCOC(=O)/C(C#N)=C/c1ccccc1F
inactive: [1] 22.9% | [2] 13.5% | [3] 20.4% | [4] 1.4% | [5] 14.8% | [6] 40.8%

CSc1cc(Cl)c(C)cc1S(=O)(=O)NC(=O)NNc1ccc(Cl)cc1
inactive: [1] 23.9% | [2] 11.2% | [3] 10.6% | [4] 7.55% | [5] -3.75% | [6] 51.6%

Cc1nc2c(sc3ccccc3n2C)c2nc3c(sc4ccccc4n3C)c(C)c12
inactive: [1] -3.95% | [2] -4.2% | [3] 1.45% | [4] -24.4% | [5] -2.6% | [6] 15.1%

COC(=O)Cc1nc2ccccc2o1
inactive: [1] 36.1% | [2] 9% | [3] 20.9% | [4] 37.9% | [5] 59.2% | [6] 31.5%

CCOC(=O)NNC(C)(C)C
inactive: [1] 4.15% | [2] 4.35% | [3] 4.5% | [4] 21.8% | [5] -9% | [6] -3.7%

CN(C)S(=O)(=O)N1CCOCC1
inactive: [1] 9.3% | [2] -6.65% | [3] -1.15% | [4] 11.2% | [5] -2.8% | [6] 4.8%

COC1OC(C(C)Br)C2OC(C)(C)OC12 (stereo unspecified)
inactive: [1] 7.1% | [2] 21.4% | [3] 3.5% | [4] -6.2% | [5] 9.85% | [6] 27.4%

C=C(CN(C)C)C(=O)c1ccc(OC)cc1
inactive: [1] 7.75% | [2] 19% | [3] -3.75% | [4] 17.5% | [5] 2% | [6] 27.2%

COC1OC(COS(=O)(=O)c2ccc(C)cc2)C(N(C)C(C)=O)C1OS(=O)(=O)c1ccc(C)cc1 (stereo unspecified)
inactive: [1] 8.65% | [2] -8.3% | [3] 16.6% | [4] -2.3% | [5] 2.3% | [6] 0.65%

CC(c1ccccc1)N1COc2cc3c(cc2C1)CN(C(C)c1ccccc1)CO3 (stereo unspecified)
inactive: [1] -11.8% | [2] 0.4% | [3] -6.8% | [4] -28.3% | [5] -1.3% | [6] 6.7%

NCCSSCCCCSSCCN
inactive: [1] -8.95% | [2] -0.7% | [3] -13.7% | [4] -43.2% | [5] -1.2% | [6] -1.9%

COC(=O)C1CC=CCC1 (stereo unspecified)
inactive: [1] 23.1% | [2] -8.05% | [3] 6.85% | [4] 14.2% | [5] 1.15% | [6] 32.4%

O=C(C1=Cc2ccccc2OC1)N1CCN(c2ccccc2Cl)CC1
inactive: [1] 12.3% | [2] 20.2% | [3] 34.6% | [4] 24.4% | [5] 38% | [6] 40.1%

O=C1CC[C@@H](C(=O)Nc2cccc3ccccc23)N1
inactive: [1] -7.15% | [2] 8.45% | [3] 8.5% | [4] -24.4% | [5] 10.6% | [6] 21.2%

O=c1[nH]cnc2nn(C3OC(CO)C(O)C3O)cc12 (stereo unspecified)
inactive: [1] -20.4% | [2] 12.9% | [3] -6.85% | [4] -5.65% | [5] 9.25% | [6] -18.9%

CC1=CCCCC1
inactive: [1] 3.85% | [2] 2.8% | [3] -1.35% | [4] -5.1% | [5] 8.65% | [6] -7.25%

Cc1cc(C(C)(C)CC(=O)O)cc(C)c1C
inactive: [1] 60.6% | [2] 37.4% | [3] 27.6% | [4] 43.6% | [5] 54% | [6] 56.3%

CC(=O)OCC(=O)O[C@@H]1[C@H]2[C@@H](OC(=O)c3ccccc3)[C@@H](C)C[C@]2(O)[C@H](OC(C)=O)[C@@]2(C)C[C@]1(OC(C)=O)C[C@H]1C(=O)C(C)(C)[C@@H](OC(C)=O)[C@@H]12
inactive: [1] -7.35% | [2] 8.2% | [3] -0.3% | [4] -15.3% | [5] 0.3% | [6] -17.8%

CSC1=N/C(=C\c2ccc(C)cc2)C(=O)N1
inactive: [1] -35.5% | [2] 0.3% | [3] 20.2% | [4] 0.85% | [5] -6.35% | [6] -10.5%

COc1cc(C=O)ccc1OC(=O)Nc1ccc(F)c([N+](=O)[O-])c1
inactive: [1] 0.8% | [2] 30.4% | [3] 19.1% | [4] -2.45% | [5] 28.1% | [6] 14.7%

O=C(O)c1cc(C(=O)O)cc(S(=O)(=O)N2CCOCC2)c1
inactive: [1] -2.1% | [2] 3.25% | [3] -3.8% | [4] -37.8% | [5] 6.05% | [6] -16.2%

O=C1CC2COc3ccc(OCCN4CCCC4)cc3C2=NN1c1ccccc1 (stereo unspecified)
inactive: [1] -4.75% | [2] 16.9% | [3] -22.7% | [4] -18.9% | [5] 2.15% | [6] 1.1%

Cc1cc(C)c(S(=O)(=O)Nc2ccccc2F)c(C)c1
inactive: [1] 40.1% | [2] 30.7% | [3] 62.9% | [4] 7.3% | [5] 29.4% | [6] 56.9%

CCOC(=O)CCC(NC(=O)c1ccc(Nc2cnc3ccc(C(F)(F)F)cc3n2)cc1)C(=O)OCC (stereo unspecified)
inactive: [1] 24.3% | [2] 6.45% | [3] 12.2% | [4] 14.1% | [5] 19.9% | [6] -23.8%

CN1CCN(CCCNN)CC1
inactive: [1] 2.05% | [2] -17.1% | [3] -17.6% | [4] 3.55% | [5] -70.6% | [6] -30.1%

CCOC(=O)CCC1(CCC(=O)OCC)c2ccccc2-c2ccccc21
inactive: [1] 3.65% | [2] 9% | [3] -1.85% | [4] -7.15% | [5] -3.75% | [6] 13%

CC12CCC(C/C1=N\N=C(N)N)C2(C)C (stereo unspecified)
inactive: [1] 7.55% | [2] -4% | [3] -2.2% | [4] -36.9% | [5] -5.05% | [6] 6.2%

NC(=S)N/N=C(/CC(=O)c1ccc([N+](=O)[O-])cc1)C(=O)Nc1ncc([N+](=O)[O-])s1
inactive: [1] 51.9% | [2] 29% | [3] 30.1% | [4] 19.2% | [5] 53.2% | [6] 25.2%

COc1cc(/C=N/NC2=NCCN2)ccc1O
inactive: [1] 24.4% | [2] 11.8% | [3] 13.2% | [4] 14.8% | [5] 18.9% | [6] 11.8%

Cc1ccccc1OCC1COCN(C(C)(C)CO)CO1 (stereo unspecified)
inactive: [1] -11.1% | [2] -4.5% | [3] -5.5% | [4] 7.9% | [5] -13.9% | [6] 16.8%

CCSC1(SCC)C(=O)OC2=C(CCCCC2)C1N(C)c1ccccc1 (stereo unspecified)
inactive: [1] -15.2% | [2] -12.7% | [3] -14.4% | [4] -22.6% | [5] 1.1% | [6] -12.7%

CCCCN(CCCC)CC(O)c1cc(OC)c2cc(Cl)cc(Cl)c2n1 (stereo unspecified)
active: [1] 99.5% | [2] 99.8% | [3] 99.8% | [4] 99.3% | [5] 99.2% | [6] 99.7%

Cc1ccc(NC(=O)CCCC(=O)C(C#N)c2nc3ccccc3s2)cc1C (stereo unspecified)
inactive: [1] 10.9% | [2] 14.6% | [3] -9.8% | [4] 0.7% | [5] -7.35% | [6] 15.1%

CCNC(=S)Nc1ccc(OCC)cc1
inactive: [1] 14.2% | [2] 24.3% | [3] 31.4% | [4] -18.1% | [5] 33.9% | [6] 16.4%

— PubChem BioAssay (NCI)
